Results filed as inconclusive are left out. A call without a number means that no potency is given here. Calls of active or inactive are those of the source. Calls follow the shape of the dose curve; as a rule, active = well fitted curve in the direction sought with a large enough effect; inconclusive = small, poorly fitted or top-dose-only effect, or another doubt; inactive = no such curve, though single readings can be large; an effect the other way counts as inactive or inconclusive.
System: not listed separately
Experiment: qHTS to identify inhibitors of the type 1 interferon - major histocompatibility complex class I in skeletal muscle: primary screen against the NCATS Mechanism Interrogation Plate v5.0 (MIPE) Libary (AID 1347411); also: nearly all actives have a fitted effect of over 65% in size; also: potency is read from the fitted curve at half-maximal effect
Conditions: iHSKM cells + IFN-b, HiBiT-tagged MHC-I luminescence, 24 h; series mostly up to 45.8 µM
Procedure, shortened: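 Immortalized human myoblasts (C25cl48) with HiBit knocked into endogenous HLA-B*08:01 were stimulated with 4 ng/ml IFN-beta and given compounds in 11-point 1:3 titration from 46 uM. After 24 h at 37 C, lytic HiBiT luminescence was read.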

Question: Which Potency does the source give for CCC(=O)Nc1cccc(Oc2nc(Nc3ccc(N4CCN(C)CC4)cc3OC)ncc2Cl)c1 here?
Answer: The Potency was “inactive”.

Question: For Cn1nccc1Nc1nccc(-c2ccn([C@H](CO)c3ccc(Cl)c(F)c3)c(=O)c2)n1, which Potency is on record?
Answer: Its Potency is “inactive”.

Question: With COc1cc2nc(-c3cc(F)ccc3O)nc(N[C@@H]3CNC[C@H]3C(C)(C)O)c2cc1OC as the compound, how does the Potency read?
Answer: Its Potency is 3.7 µM (active).

Biological target: Calcium and integrin-binding protein 1 (Homo sapiens) (UniProt Q99828)
Sequence (Q99828 whole entry, looked up): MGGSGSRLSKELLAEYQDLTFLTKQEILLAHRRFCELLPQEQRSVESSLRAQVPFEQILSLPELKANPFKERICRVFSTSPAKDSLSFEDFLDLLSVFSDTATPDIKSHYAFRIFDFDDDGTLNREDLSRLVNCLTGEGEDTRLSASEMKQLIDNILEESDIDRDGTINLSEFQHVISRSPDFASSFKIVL
Experiment: Primary qHTS for Identification of Calcium Integrin Binding Protein 1 (CIB1) Competitor (AID 1508620);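 also: GST tagged CIB1 binding a fluorescein labelled alphaIIb integrin peptide tracer; top concentration of the series differs between compounds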
Conditions: CIB1-GST / FITC-alphaIIb peptide fluorescence polarization; series mostly up to 114 µM
Procedure, shortened: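 Fluorescence polarization competition: CIB1-GST (1 uM final) preincubated with compound 15 min at room temperature, then FITC-labeled alphaIIb peptide (100 nM final) added for another 15 min. Polarization read at Ex 480/Em 540.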

Question: With CC(=O)N1CCN([C@H]2CCN(C(=O)N(C)[C@H](C)c3cc(C(F)(F)F)cc(C(F)(F)F)c3)[C@@H](c3ccc(F)cc3C)C2)CC1 as the compound, how does the outcome read?
Answer: The outcome was “inactive”.

Question: Which outcome does the source give for C=C1C(=O)O[C@@H]2C[C@@H](C)[C@]34C[C@]5(C(=O)O[C@H]6CC(C)=C([C@H](C)CCCO)[C@H](OC(=O)C(C)CC)[C@H]65)[C@@H](C(C)=C3C[C@@H]12)[C@H]4OC(C)=O (stereo partly specified) here?
Answer: The outcome was “inactive”.

Question: Which outcome does the source give for COc1ccccc1-c1c[nH]c2ncc(-c3cncc(C(=O)N(C)C)c3)cc12 here?
Answer: The outcome was “inactive”.

Question: Which outcome does the source give for Fc1ccccc1CNCc1ccc(-c2ccnc3[nH]ccc23)cc1 here?
Answer: The outcome was “inactive”.

Question: With Clc1ccccc1CNCC1CCC(CNCc2ccccc2Cl)CC1 (stereo unspecified) as the compound, how does the outcome read?
Answer: Its outcome is “inactive”.

Question: Which outcome does the source give for CNc1nc(-c2ccc3c(N)n[nH]c3c2)cc(N2CC(C(=O)NC3CCCCC3)CCC2C)n1 (stereo unspecified) here?
Answer: Its outcome is “inactive”.

Question: With CC[C@H]1OC(=O)[C@H](C)[C@@H](O[C@H]2C[C@@](C)(OC)[C@@H](O)[C@H](C)O2)[C@H](C)[C@@H](O[C@@H]2O[C@H](C)C[C@H](N(C)C)[C@H]2O)[C@](C)(O)C[C@@H](C)/C(=N/OCOCCOC)[C@H](C)[C@@H](O)[C@]1(C)O as the compound, how does the outcome read?
Answer: The outcome was “inactive”.

Question: With C[C@@H](CN1CCC(n2c(=O)[nH]c3cc(Cl)ccc32)CC1)NC(=O)c1ccc2ccccc2c1 as the compound, how does the outcome read?
Answer: Its outcome is “inactive”.

— PubChem BioAssay (NCATS)
